Assay results published in the supplement of paper PMC6555819.

The sequences below were run on PPARg:RXRa (NR concentration 180 nM, RXRa partner concentration 90 nM) (assay: PBM binding z-score (relative to random genomic background probes); higher = stronger binding; sequences stand for … in GC…GCGATTGACAGCGTAGAATGAAGG).
Outline: (§1)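 Each nuclear receptor dimer, without ligand, was incubated for 1 h on custom Agilent 4×180K protein-binding microarrays. Binding was detected with antibodies against each partner (one per run), and scanned fluorescence was regression-normalized. The binding z-scores are referenced to random human genomic background probes.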

Sequence	PBM binding z-score
TCGAGTAGGTTAGGGGCATGCAGAATGGCGTCGA	0.641
TCATATAGGTGAAGGTGAAAGTCGAACGATATGA	5.02
GCGACCGGGGCAAAGCAGGTTACCATAAGGTTGG	0.709
CAGACTGGGGCAAGGTTACCATAACGCACAGCCA	3.76
CCTAGTTGGTCTAGGTCACACACGCTATAGGTAC	1.42
ATATGTAGGTTATCGGGTCATTCCGTTTGCGCAT	6.78
CCTAACAGGCCAATCTGGGTCACTCAAGGCTTGA	2.31
CCTAGCAGGCCAGGGTCACTCGAGCATTTCGCTT	0.557
CAAACTAGGTCGCGAAAGGTCAAAGTCGAATGAC	7.96
ACTAGTTGGTCAGCCGAGGTCACACACAATTCGG	2.34
TCTTGTAGATCAATAGAGATTAAGAAAGTGCGCT	0.302
ACTAGTTGGTCAGCTGAGGTCAGACACAATTCGG	0.879
AGAACGAGGGCACGCTGAGTTGATAGAAGAGTAG	2.05
ACTCGGAGGCCAAAGGTCAGAGCTACGCCAGTGA	8.85
TATACAGCGTCAAAGGCCAGAGTACGAATGTCGA	1.16
AGAACGAGGGCACGCTTAGTTGATAGCAGAGTAG	2.16
GCTTACGGGTCAAAGCTTATAGCATGAATAGAAT	4.76
TGTCAAAGTTCAAAGGTAACATAAGTATCCACAC	8.82
AGTCAAAGTTCATCTAGGTACCGTAAGATATGCT	6.25
CCTAGTTGGTCAAGGTCACACAAGCTATAGGTAC	3.5

Sequence	PBM binding z-score
ATATGTAGGTTATCGGGACATTCAGTTTGCGCAT	5.05
CCTCACGGGTCAAGGTTATAGCACGGGTGGTACG	3.05
TCATATTGGTAAACAGGTGAAAGTCCGTAAGTTA	0.821
CTCGAAAGGTCGGTCGAGGTGAGTATACGGATAA	0.678
CGTCCAAGGTCATAGGAGGTCAGTTAAGACAGAT	5.84
GATACAGGGTCAGCTAGAGGCCAGAGTTTGGAAA	3.23
GCTAGTTGGTCAGTAAAAGGTCACACATCGGTCG	2.71
TCATATAGGTAAAAGGTGGAAGTCGGTGTGGTAA	6.89
GCAGACAGGTGAAACGCAGGAAACTCAGGGTGGC	0.592
CCTGCTAGATCAATGGTCAGCTAAAGCAGCTCGC	-0.182
GTACCAGGGTGAATAGGTCGTTGATGAGTAGGCG	1.15
TCATATAGGTCAATGCTAGGTGAAAGTCCGATCT	5.86
GCTAGCTGGCCATTTGGGTCACTCAATGACGGGC	0.205
TCATATAGGTAAACGTGAAAGTCGAACGATATGA	1.44
CAAACTAGGTCAAAGGTCTAAGTCGAGCCAACCA	12
GCTTACGGGTCATAGGTTATAGCATGAATAGAAT	9.25
CAAACTAGGTCACGAAAGGTCAAAGACGAATGAC	10.4
CGTCCCAGGTCAATGCTAGGTCAGTGAAAGCATT	2.35
TCTCGGAGGACACGAACGGTCAGAGCTCGACATC	0.0784
CCGACTGGGGCATAATGTTACCATAAGCCAGCCC	1.15

What follows are sequences tested on PPARg:RXRa 270nM:90nM, anti-RXR (NR concentration 270 nM, RXRa partner concentration 90 nM) in the same assay as above.
Outline: as §1

Sequence	PBM binding z-score
TCGAGTAGGTTAGGGGCATGCAGAATGGCGTCGA	1.68
TCATATAGGTGAAGGTGAAAGTCGAACGATATGA	5.16
GCGACCGGGGCAAAGCAGGTTACCATAAGGTTGG	0.611
CAGACTGGGGCAAGGTTACCATAACGCACAGCCA	4.25
CCTAGTTGGTCTAGGTCACACACGCTATAGGTAC	1.53
ATATGTAGGTTATCGGGTCATTCCGTTTGCGCAT	5.92
CCTAACAGGCCAATCTGGGTCACTCAAGGCTTGA	2.35
CCTAGCAGGCCAGGGTCACTCGAGCATTTCGCTT	1.6
CAAACTAGGTCGCGAAAGGTCAAAGTCGAATGAC	6.66
ACTAGTTGGTCAGCCGAGGTCACACACAATTCGG	2.6
TCTTGTAGATCAATAGAGATTAAGAAAGTGCGCT	1.34
ACTAGTTGGTCAGCTGAGGTCAGACACAATTCGG	1.07
AGAACGAGGGCACGCTGAGTTGATAGAAGAGTAG	1.54
ACTCGGAGGCCAAAGGTCAGAGCTACGCCAGTGA	7.98
TATACAGCGTCAAAGGCCAGAGTACGAATGTCGA	1.62
AGAACGAGGGCACGCTTAGTTGATAGCAGAGTAG	1.86
GCTTACGGGTCAAAGCTTATAGCATGAATAGAAT	5.32
TGTCAAAGTTCAAAGGTAACATAAGTATCCACAC	7.65
AGTCAAAGTTCATCTAGGTACCGTAAGATATGCT	6.29
CCTAGTTGGTCAAGGTCACACAAGCTATAGGTAC	4.1

Sequence	PBM binding z-score
ATATGTAGGTTATCGGGACATTCAGTTTGCGCAT	4.45
CCTCACGGGTCAAGGTTATAGCACGGGTGGTACG	3.67
TCATATTGGTAAACAGGTGAAAGTCCGTAAGTTA	2.67
CTCGAAAGGTCGGTCGAGGTGAGTATACGGATAA	1.5
CGTCCAAGGTCATAGGAGGTCAGTTAAGACAGAT	5.96
GATACAGGGTCAGCTAGAGGCCAGAGTTTGGAAA	3.01
GCTAGTTGGTCAGTAAAAGGTCACACATCGGTCG	4.56
TCATATAGGTAAAAGGTGGAAGTCGGTGTGGTAA	7.1
GCAGACAGGTGAAACGCAGGAAACTCAGGGTGGC	-0.351
CCTGCTAGATCAATGGTCAGCTAAAGCAGCTCGC	0.115
GTACCAGGGTGAATAGGTCGTTGATGAGTAGGCG	1.61
TCATATAGGTCAATGCTAGGTGAAAGTCCGATCT	6.06
GCTAGCTGGCCATTTGGGTCACTCAATGACGGGC	-0.0931
TCATATAGGTAAACGTGAAAGTCGAACGATATGA	2.44
CAAACTAGGTCAAAGGTCTAAGTCGAGCCAACCA	10
GCTTACGGGTCATAGGTTATAGCATGAATAGAAT	7.94
CAAACTAGGTCACGAAAGGTCAAAGACGAATGAC	8.57
CGTCCCAGGTCAATGCTAGGTCAGTGAAAGCATT	3.05
TCTCGGAGGACACGAACGGTCAGAGCTCGACATC	0.624
CCGACTGGGGCATAATGTTACCATAAGCCAGCCC	1.01
